Among the data in PubChem BioAssay (NCI) are growth values, retold here.

About 83,000 compounds went through this panel and 20% of them were active in at least one assay; those are over-represented in the sample as a whole.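 Results are percent growth after 48 hours of single-concentration exposure. 100 means growth as in untreated cells, lower positive values show inhibition; negative values down to -100 show cell death.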 Values without a mark were called inactive. Active and inactive are the calls of the source. How the source made its calls: active means growth percent below 10; inactive means the rest.

Among the test systems are SK-MEL-2 melanoma; EKVX NSCLC; SN12C renal; UO-31 renal; TK-10 renal; ACHN renal; CAKI-1 renal; A498 renal; CCRF-CEM leukemia; MOLT-4 leukemia; SR leukemia; RPMI-8226 leukemia; OVCAR-8 ovarian; OVCAR-4 ovarian; SK-OV-3 ovarian; IGROV1 ovarian; OVCAR-3 ovarian; HS 578T breast; NCI/ADR-RES ovarian; OVCAR-5 ovarian.
What all share (assay): NCI-60 one-dose screen, 48 h (100 = growth as untreated, 0 = no growth, -100 = all killed)
Settings in all cases: 10 µM unless noted

On to `CC1CCNC(C)C1` (stereo unspecified), for which the growth in the experiment with SK-MEL-2 melanoma was 112%; in the experiment on EKVX NSCLC it was 107%; in the experiment with SN12C renal, 103%; in the experiment on UO-31 renal, 93.2%; in the experiment on TK-10 renal it was 109%; in the experiment on ACHN renal it was 106%. Further, the growth in the experiment with CAKI-1 renal was 101%; in the experiment on A498 renal it was 106%; in the experiment on CCRF-CEM leukemia, 94.4%; in the experiment on MOLT-4 leukemia, 116%; in the experiment with SR leukemia, 105%; in the experiment with RPMI-8226 leukemia it was 98.2%. For the same compound, the growth was 107% in the experiment with OVCAR-8 ovarian; 99.6% with OVCAR-4 ovarian; 99.6% in the experiment on SK-OV-3 ovarian; 116% in the experiment with IGROV1 ovarian; 112% in the experiment with OVCAR-3 ovarian; 104% in the experiment on HS 578T breast. In addition, the growth in the experiment with NCI/ADR-RES ovarian was 106%.

Take `Cc1ccc2c(c1)C(=O)/C(=C/c1cccc(OCC(=O)c3ccc(Cl)cc3)c1)CS2`: the growth is 58.2% with SK-MEL-2 melanoma; 91.9% in the experiment with EKVX NSCLC; 88.4% in the experiment on SN12C renal; 71.2% with UO-31 renal; 93% in the experiment with TK-10 renal; 99.6% in the experiment on ACHN renal. The growth was 89.2% in the experiment on CAKI-1 renal; 80.4% with A498 renal; -2.6% (active) in the experiment with CCRF-CEM leukemia; 19.1% with MOLT-4 leukemia; 9.06% (active) with SR leukemia; -27% (active) with RPMI-8226 leukemia. The growth was 69.7% with OVCAR-8 ovarian; 105% in the experiment with OVCAR-5 ovarian; 104% in the experiment with OVCAR-4 ovarian; 115% in the experiment on SK-OV-3 ovarian; 98.1% in the experiment on OVCAR-3 ovarian; 99.9% in the experiment with HS 578T breast. In addition, the growth in the experiment on NCI/ADR-RES ovarian was 54.4%.

With `Cc1nc(/N=C(\N)NC(=O)Nc2cccc([N+](=O)[O-])c2)sc1C`, the growth with SK-MEL-2 melanoma was 88.1%; with EKVX NSCLC, 77.3%; in the experiment with SN12C renal, 86.9%; with UO-31 renal it was 83%; with TK-10 renal, 110%; with ACHN renal, 92%. In addition, the growth in the experiment with CAKI-1 renal was 58.3%; in the experiment with A498 renal it was 57.2%; with CCRF-CEM leukemia, 69.1%; in the experiment with MOLT-4 leukemia, 51.5%; in the experiment with RPMI-8226 leukemia, 74.3%; in the experiment with OVCAR-8 ovarian it was 100%. In addition, the growth with OVCAR-5 ovarian was 91.5%; in the experiment with OVCAR-4 ovarian, 88.6%; in the experiment on SK-OV-3 ovarian, 101%; in the experiment on IGROV1 ovarian, 76.1%; in the experiment with OVCAR-3 ovarian, 95.9%; in the experiment on HS 578T breast, 74.5%. In addition, in the experiment with NCI/ADR-RES ovarian, the growth is 46.2%.

Take `COc1ccc(-n2nc(C)c3c(Nc4ccc(NC(=O)Nc5ccc(Cl)c(C(F)(F)F)c5)cc4)ncnc32)cc1`: the growth in the experiment on SK-MEL-2 melanoma was -30.2% (active); with EKVX NSCLC, 6.63% (active); with SN12C renal it was 3.5% (active); in the experiment on UO-31 renal, 4.67% (active); in the experiment with TK-10 renal it was 5.29% (active); in the experiment on ACHN renal, 1.09% (active). The growth was -3.15% (active) with CAKI-1 renal; -3.28% (active) in the experiment on A498 renal; 17.2% in the experiment with CCRF-CEM leukemia; 8.28% (active) in the experiment on MOLT-4 leukemia; 20.8% in the experiment with SR leukemia; 0.105% (active) in the experiment with RPMI-8226 leukemia. Also, the growth is 5.05% (active) in the experiment with OVCAR-8 ovarian; 20.8% with OVCAR-4 ovarian; 1.72% (active) with SK-OV-3 ovarian; 18.6% in the experiment with IGROV1 ovarian; 5.65% (active) in the experiment with OVCAR-3 ovarian; -12% (active) in the experiment on HS 578T breast. In the experiment with NCI/ADR-RES ovarian, the growth is 1.32% (active).

`Cn1cc(C(=O)c2nc(-c3c[nH]c4ccc(F)cc34)no2)c2cc(F)ccc21`: the growth in the experiment with SK-MEL-2 melanoma is 98.1%; in the experiment on EKVX NSCLC it was 89.8%; in the experiment with SN12C renal, 95.1%; with UO-31 renal, 69.5%; with TK-10 renal it was 113%; in the experiment with ACHN renal, 96.1%. Also, the growth in the experiment with CAKI-1 renal is 82.5%; in the experiment on A498 renal, 112%; with CCRF-CEM leukemia it was 91.7%; in the experiment with MOLT-4 leukemia, 95.2%; in the experiment on SR leukemia it was 48.1%; in the experiment on RPMI-8226 leukemia, 98.8%. Besides, the growth in the experiment on OVCAR-8 ovarian is 95.9%; in the experiment with OVCAR-4 ovarian, 97.5%; with SK-OV-3 ovarian it was 83.6%; in the experiment on IGROV1 ovarian, 66.8%; with OVCAR-3 ovarian, 97.4%; with NCI/ADR-RES ovarian it was 84%.

For `CC(=O)NCC1c2c(n(C)c3c(Cl)c(Cl)ccc23)C(=O)NC1(C)C` (stereo unspecified), the growth was 103% with SK-MEL-2 melanoma; 90.7% in the experiment with EKVX NSCLC; 85.5% in the experiment on SN12C renal; 84.6% with UO-31 renal; 89.5% with TK-10 renal; 95.1% with ACHN renal. Besides, the growth in the experiment on CAKI-1 renal was 77.4%; in the experiment with A498 renal, 93%; with CCRF-CEM leukemia, 107%; with MOLT-4 leukemia, 84.9%; in the experiment on SR leukemia, 75.2%; in the experiment on RPMI-8226 leukemia it was 100%. The growth in the experiment on OVCAR-8 ovarian is 91.3%; in the experiment with OVCAR-4 ovarian it was 103%; in the experiment on SK-OV-3 ovarian, 116%; in the experiment on IGROV1 ovarian, 96.5%; with OVCAR-3 ovarian, 107%; in the experiment with HS 578T breast, 104%. For the same compound, in the experiment with NCI/ADR-RES ovarian, the growth was 88.1%.

For the compound `COc1cccc(-c2nn(C(C)(C)C)cc2-c2ccnc(NCCCNS(=O)(=O)c3cccc4ccccc34)c2)c1`, the growth is 111% in the experiment on SK-MEL-2 melanoma; 98.9% in the experiment on EKVX NSCLC; 103% in the experiment on SN12C renal; 91.1% with UO-31 renal; 101% in the experiment with TK-10 renal; 107% in the experiment on ACHN renal. The growth in the experiment with CAKI-1 renal is 96.6%; with A498 renal, 76.9%; in the experiment with CCRF-CEM leukemia, 102%; in the experiment on MOLT-4 leukemia, 104%; in the experiment on RPMI-8226 leukemia, 103%; in the experiment on OVCAR-8 ovarian, 103%. The growth in the experiment on OVCAR-5 ovarian is 104%; with OVCAR-4 ovarian it was 101%; in the experiment with SK-OV-3 ovarian, 110%; in the experiment with IGROV1 ovarian, 110%; with OVCAR-3 ovarian, 108%; in the experiment on HS 578T breast, 101%. Further, the growth in the experiment with NCI/ADR-RES ovarian was 101%.

For the compound `COc1ccc(-n2nc(C)c3c(Nc4ccc(NC(=O)Nc5c(Cl)cccc5Cl)cc4)ncnc32)cc1`, the growth in the experiment on SK-MEL-2 melanoma is 79.1%; in the experiment on EKVX NSCLC it was 67%; in the experiment on SN12C renal, 77%; in the experiment with UO-31 renal it was 8.74% (active); with TK-10 renal, 59.8%; in the experiment with ACHN renal it was 43.3%. The growth in the experiment on CAKI-1 renal was 57.9%; in the experiment with A498 renal it was 63.4%; in the experiment with CCRF-CEM leukemia it was 84.5%; in the experiment on MOLT-4 leukemia, 81.7%; with SR leukemia, 32.2%; in the experiment on RPMI-8226 leukemia it was 50.7%. For the same compound, the growth in the experiment on OVCAR-8 ovarian is 56%; with OVCAR-4 ovarian, 60.9%; in the experiment with SK-OV-3 ovarian, 83.3%; in the experiment on IGROV1 ovarian it was 71.7%; with OVCAR-3 ovarian, 40.8%; in the experiment with HS 578T breast, 71.7%. Moreover, the growth in the experiment on NCI/ADR-RES ovarian is 55.9%.
